IL-1B inflam inh = blocks inflammasome-driven IL-1 beta release; activity change, % at 57.5 µM; THP-1 LPS/ATP IL-1B secretion, AlphaLISA, 16 h; hits give low values; actives 4.7% (n = 360,000); in the data active = activity change below about -50%; inconclusive = mostly about -30% to -49%; also: % is scaled to controls: 0 for no effect and ±100 for the full control effect
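THP-1 cells pretreated 1 hr with compounds (up to 57.5 uM final), then stimulated with LPS (250 ng/mL final) plus ATP (1.25 mM final); secreted IL-1B measured by AlphaLISA after 16 hr, decreased signal indicating inhibition.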
TDP1 cell CPT = growth inhibition of DT40 Tdp1-/-;hTDP1 cells with camptothecin (screen for TDP1 inhibitors); Potency, µM (top dose mostly 46.2 µM), for the others: at the top dose activity change, negative = growth inhibition, most hits filed as inhibitors; chicken DT40 Tdp1-/-;hTDP1 cells + 20 nM CPT, ATP luminescence, 48 h; actives 12% (n = 420,000); AID 686979; also: potency is read from the fitted curve at half-maximal effect; % is scaled to controls: 0 for no effect and ±100 for the full control effect; nearly all actives have a fitted effect of over 55% in size
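Chicken DT40 Tdp1-/- cells stably complemented with human TDP1 were seeded at 400 cells/well in medium containing 20 nM camptothecin, exposed to pin-transferred compounds, and grown at 37 °C for at least 48 hr. Viability was read as ATP luminescence.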
DRD3 antagonist = D3 dopamine receptor (human) antagonism. AID 652054. max response, negative = inhibition, %. D3R cells, DiscoveRx beta-arrestin luminescence, antagonist mode; hits give low values. P35462. actives 2.5% (n = 360,000); in the data active = max response below about -50%; inconclusive = no clear call, values can overlap the other calls; also: % is scaled to controls: 0 for no effect and ±100 for the full control effect
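Cells expressing the human receptor were seeded at 1500 cells/well, incubated overnight at 37 degrees C in 5% CO2, then exposed to library compounds with dopamine controls for 90 minutes at 37 degrees C before luminescent detection.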
TDP1 cell noCPT = qHTS for Inhibitors of human tyrosyl-DNA phosphodiesterase 1 (TDP1): qHTS in cells in absence of CPT; DT40 Tdp1-/- hTDP1 cells, no CPT, ATP luminescence, 48 h; actives 15% (n = 420,000); AID 686978, 2013; Potency, µM (highest dose often 46.2 µM), inactives show at the highest dose activity change, negative = growth inhibition, hits mostly inhibitors; also: potency is read from the fitted curve at half-maximal effect; % is scaled to controls: 0 for no effect and ±100 for the full control effect; nearly all actives have a fitted effect of over 55% in size
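Cells were dispensed at 400 per well, compounds added by pin tool, plates incubated ≥48 hr at 37 °C, then CellTiter-Glo added for 30 min at room temperature before luminescence reading. Line: DT40 Tdp1-/- complemented with hTDP1; camptothecin omitted.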
DRD3 agonist = D3 dopamine receptor (human) agonism; P35462; D3R DiscoveRx beta-arrestin cells, luminescence, 90 min; max activation, %; actives 0.58% (n = 410,000); in the data active = max activation above about 30%; also: 0% is about no effect
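Agonist mode: compounds and dopamine controls were applied to plated cells for 90 min at 37 degrees C after an overnight attachment at 1500 cells/well. Luminescent read-out followed 30 - 60 minutes at room temperature with DiscoveRx detection reagent.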
ClpP mod = qHTS Assay for Activators of ClpP. purified B. subtilis ClpP, FRET peptide cleavage, 20 min. ATP-dependent Clp protease proteolytic subunit (Bacillus subtilis (strain 168)), P80244. Potency, µM (top dose mostly 57.5 µM), inactives show top-dose activity change, negative = active. actives 1.9% (n = 340,000); active = well fitted falling curve with a large enough effect; inconclusive = small, poorly fitted or top-dose-only effect; inactive = no such curve, though single readings can be large or run the other way; also: potency is read from the fitted curve at half-maximal effect; the source files actives as falling curves though it sought activators and does not explain the sign; nearly all actives have a fitted effect of over 65% in size
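ClpP 10 microg/mL final, pH 8 Tris/KCl buffer with BSA, glycerol, Tween-20; compound pinned in; FRET-FV substrate; RT 20 min; Ex320/Em430; ΔFRET vs ADEP 5.8 microM, DMSO, no enzyme.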
Numbers without * were called inactive; ? = inconclusive; / = no result given. The list is not random: actives were taken first. Their share in the collection is about 21%. Unless noted, calls follow the shape of the dose curve; as a rule, active = well fitted inhibition curve with a large enough effect; inconclusive = small, poorly fitted or top-dose-only effect; inactive = flat fitted curve, though single readings scatter.

SMILES | IL-1B inflam inh | TDP1 cell CPT | DRD3 antagonist | TDP1 cell noCPT | DRD3 agonist | ClpP mod
COC(=O)c1[nH]c2ccc(F)cc2c1NC(=O)CCN1CC(C)OC(C)C1 (stereo not given) | -6 | 1% | -17 | -9% | 0 | 16µM*
COc1ccc(C(=O)Nc2nnc(S(=O)(=O)N(CC(C)C)c3ccccc3)s2)cc1 | / | -13% | / | -14% | -32 | -21%
O=C(Nc1cccc(Cl)c1)c1ccc2c(=O)n3c(nc2c1)CCCCC3 | -74* | 23µM* | 21 | ? | 5 | 0%
[O-][N+](=Cc1ccccc1)CC1(O)CCCCC1 | -12 | 0% | -24 | -10% | -9 | -2%
CSc1nnc(SCC(=O)Nc2ccc3[nH]c(=O)[nH]c3c2)s1 | -4 | -8% | -10 | 22% | 0 | 0%
COc1ccc(OC)c(C2CC(=O)c3c([nH]c(C(=O)OCC4CCCCC4)c3C)C2)c1 (stereo not given) | / | 21µM* | / | ? | -14 | 0%
c1ccc(NC(c2ccccc2)c2ccncc2)cc1 (stereo not given) | -13 | -24% | 1 | -34% | 1 | -1%
COc1cc(C=O)ccc1Oc1ccc(S(=O)(=O)N2CCOCC2)cc1[N+](=O)[O-] | -57* | -10% | 19 | -29% | -3 | -2%
O=C(Nc1cccc(S(=O)(=O)N2CCOCC2)c1)C1CCCN(C(=O)c2ccc(Cl)cc2)C1 (stereo not given) | 9 | ? | -7 | ? | 3 | -2%
COc1ccc(-c2oc3ccccc3c(=O)c2O)cc1 | / | -3% | / | 0% | / | /
CCCc1nc(-c2ccc(-c3ccc(F)cc3)cc2)no1 | 24 | 2% | 74 | -16% | 2 | -21%
CCCCCCNC(=O)c1c(O)c2ccccc2[nH]c1=O | -26 | ? | -4 | 13µM* | 3 | 0%
COc1cc(CNCCN2CCOCC2)ccc1OCc1cccc(Cl)c1 | ? | ? | 3 | 16µM* | -7 | -1%
COc1cccc2c1C1COC3C4CC(C(=O)O)C(C(C2)N13)N4C (stereo not given) | -22 | 5.2µM* | -3 | 12µM* | -19 | -6%
CC(=O)CCC(=O)O | / | 16% | / | -3% | 0 | /
Cc1ccc2c(Cl)c(C(=O)N/N=C/c3cccn3C)sc2c1 | 2 | 8.2µM* | -3 | 8.2µM* | 3 | 25%
Cc1cc(C)n2nc(SCC(=O)N(CCC#N)c3ccc(F)cc3)nc2n1 | -4 | -8% | -7 | -9% | 2 | -14%
Cc1cccc(Cn2c(SCc3ccc(C(=O)NCc4ccccc4F)cc3)nc3cccnc32)c1 | / | ? | / | 21µM* | -26 | 4%
CCOC(=O)c1ccccc1NC(=O)CSc1ncc(CO)n1Cc1ccc(C)cc1 | / | 15µM* | / | -81% | -4 | -1%
CS(=O)(=O)N1CCC[C@@]2(CCN(Cc3nccs3)C2)C1 | / | 10% | / | -6% | / | /
Cc1ccc(S(=O)(=O)Cn2nnnc2C(C(C)C)N2CCN(C(=O)c3ccco3)CC2)cc1 (stereo not given) | -23 | -24% | -56* | -22% | -3 | -1%
COc1ccc2c(C)cc(SCC(=O)N(C)C3CCS(=O)(=O)C3)nc2c1 (stereo not given) | 4 | 9% | -2 | 1% | 5 | /
CN(Cc1ccccc1)C(c1ccnc2ccccc12)c1nnnn1-c1ccc2c(c1)OCCO2 (stereo not given) | -16 | ? | -11 | ? | 50* | -1%
Cc1ccc(S(=O)(=O)N2CCC(C(=O)OC(C)C(=O)NC3CCCCC3C)CC2)cc1 (stereo not given) | 17 | -13% | -2 | -28% | 1 | 0%
CC(=O)N[C@@H](C(=O)O)C(C)(C)SN=O | / | 13% | / | -6% | / | /
SMILES | IL-1B inflam inh | TDP1 cell CPT | DRD3 antagonist | TDP1 cell noCPT | DRD3 agonist | ClpP mod
CCOC(=O)C1=C(CN2CCCCCC2)NC(=O)NC1c1ccc2c(c1)OCO2 (stereo not given) | 0 | -25% | 1 | ? | -1 | /
C/C=C\C=C\C(=O)Nc1cccc(C2=NOC3(C2)C[C@H](C(N)=O)N(C(=O)c2ccccc2C(=O)c2ccccc2)C3)c1 (stereo not given in full) | -12 | ? | 15 | 16µM* | -5 | -2%
Cc1cccc(C)c1NC(=O)/C(C#N)=C/c1cccs1 | -10 | 12µM* | 3 | ? | -2 | 0%
COc1cccc(OCC(Cn2c(C)nc3ccccc32)OC(C)=O)c1 (stereo not given) | -2 | ? | 32 | 8.2µM* | 6 | /
O=C(NCCN1C(=O)S/C(=C\c2ccc(OC(F)F)cc2)C1=O)C1=COCCO1 | -1 | 8.2µM* | 27 | 7.3µM* | 1 | 1%
COc1ccc2[nH]cc(C(=O)CN(C)CCc3ccc(OC)c(OC)c3)c2c1 | 0 | 18µM* | 12 | 21µM* | 2 | 1%
Fc1ccc(Oc2cnc3ccccc3n2)cc1 | 32 | -2% | 14 | -24% | 5 | /
COc1cc(C=O)ccc1OCc1cn(CC(=O)c2ccc(O)cc2)nn1 | 9 | -1% | 34 | -18% | 0 | -1%
NC(=O)c1nn2c(C(F)(F)F)cc(-c3ccc(Br)cc3)nc2c1Cl | / | ? | / | ? | -2 | -1%
COc1ccc([C@H]2CC(=O)C=C(c3ccc(-c4ccccc4)cc3)C2)cc1OC | 27 | -14% | 0 | -21% | -1 | -5%
CCC(=O)N1CCN(c2ccc(Cl)cc2NC(=O)c2ccc3c(c2)OCCO3)CC1 | -12 | 16µM* | ? | ? | -3 | 0%
COC(=O)c1sc(N2C(=O)c3oc4ccc(C)cc4c(=O)c3C2c2ccc(O)c(OC)c2)nc1C (stereo not given) | / | ? | / | ? | -5 | 0%
COc1ccc(OC)c(/C=C/c2c3ccccc3cc[n+]2C)c1 | / | 2.2µM* | / | 1.4µM* | / | -6%
Cc1cc2nc(-c3ccc[nH]c3=O)[nH]c2cc1C | -14 | 7.3µM* | -17 | 10µM* | -2 | 4%
O=C(Oc1c(CN2CCOCC2)cc(Cl)c2cccnc12)c1ccccc1 | ? | ? | ? | ? | -34 | /
O=C(CCn1c(=O)c2ccccc2n(CC(=O)Nc2cccc(F)c2)c1=O)NCCc1ccccc1 | / | 5% | / | -28% | 9 | -3%
COc1ccccc1-c1nc(-c2ccccc2)nc(N2CCN(C)CC2)c1C#N | -52* | -17% | 7 | ? | -6 | /
